Structures are written as SMILES. Screen size: about 1,400 compounds; about 350 (25%) were called active. About 2% were inconclusive and are not listed. Not all results are given here. Measured potencies and affinities stand elsewhere. A number with no mark means an inactive call. No rule for the calls is given here.

The assay in a line: C. difficile growth inhibition, confirmation, 4-point retest (AID 1224921).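 Also: plate controls were DMSO wells for no effect and levofloxacin 16 µg/mL wells for full effect.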 The note with it: Clostridioides difficile clinical isolate growth, OD600, 24 h, stronger effect = lower value; at 30 µM unless noted.
For the compound `C[C@H]1CN([C@@H](C)CO)S(=O)(=O)c2ccc(C3=CCCCC3)cc2O[C@H]1CN(C)C(=O)C1CCCCC1`, the max activity is 30.6%.

`C[C@@H]1CN([C@H](C)CO)C(=O)c2cc(Br)cnc2O[C@H]1CN(C)C(=O)c1ccccc1`: the max activity was -3.07% [at 8 µM].

As for `C[C@H]1CN([C@@H](C)CO)S(=O)(=O)c2ccc(C#CC3CCCCC3)cc2O[C@H]1CN(C)Cc1cccnc1`, the max activity was 35.6%.

In the case of `CO[C@H]1CN(C)C(=O)c2cc(NC(=O)c3ccc(F)cc3)ccc2OC[C@@H](C)N(C(C)=O)C[C@H]1C`, the max activity was -8.16% [at 1.95 µM].

For `C[C@H](C(=O)N(C)C[C@H]1OCc2ccccc2-c2ccccc2C(=O)N([C@@H](C)CO)C[C@H]1C)c1ccccc1`, the max activity is 18.3%.

`C[C@@H]1CN([C@H](C)CO)C(=O)c2cc(NC(=O)Nc3cccc4ccccc34)ccc2O[C@@H](C)CCCCO[C@H]1CN(C)S(=O)(=O)c1ccc(F)cc1`: the max activity was 36.9%.

As to `C[C@@H]1CN([C@@H](C)CO)C(=O)Cc2cc(NC(=O)NC3CCCCC3)ccc2O[C@@H]1CN(C)S(=O)(=O)c1ccc(Cl)cc1`, the max activity was 20.4%.

For the compound `C[C@@H]1CN([C@@H](C)CO)S(=O)(=O)c2ccc(C#CC3CC3)cc2O[C@H]1CN(C)Cc1cccnc1`, the max activity is 34.2%.

`CCCNC(=O)N1C[C@H](C)[C@@H](OC)CN(C)C(=O)c2cc(NC(C)=O)ccc2OC[C@@H]1C`: the max activity was -10.9% [at 1.95 µM].

For `COc1ccc(NC(=O)N[C@@H]2C=C[C@H](CC(=O)NC3CCCCC3)O[C@@H]2CO)cc1`, the max activity is 13.1% [at 1.95 µM].

With `CCC(=O)N(C)C[C@@H]1Oc2cc(C#CCC3CCCC3)ccc2S(=O)(=O)N([C@@H](C)CO)C[C@H]1C`, the max activity is 27.8%.

Regarding `O=C(C[C@H]1C=C[C@H](NC(=O)CCN2CCCCC2)[C@H](CO)O1)Nc1ccc(-c2ccccc2)cc1`, the max activity was 11.2%.

In the case of `CCCC#Cc1ccc([C@@H]2[C@H](C#N)N(S(=O)(=O)c3cccc(F)c3)[C@H]2CO)cc1`, the max activity was 21.1%.

In the case of `COc1ccc(NC(=O)N(C)C[C@@H]2Oc3ncc(-c4cccnc4)cc3C(=O)N([C@@H](C)CO)C[C@@H]2C)cc1`, the max activity was -18.5% [at 8 µM].

Turning to `CC(C)CC#Cc1ccc2c(c1)O[C@@H](CN(C)C(=O)c1ccccc1F)[C@@H](C)CN([C@@H](C)CO)S2(=O)=O`, the max activity is 18%.

Take `O=C(C[C@H]1CC[C@H]2[C@@H](COC[C@@H](O)CN2Cc2cccc(Cl)c2)O1)NCC1CCCCC1`: the max activity is 11.9% [at 8 µM].

As for `COc1ccccc1S(=O)(=O)N(C)C[C@H]1Oc2cc(C#CCC(C)C)ccc2S(=O)(=O)N([C@@H](C)CO)C[C@@H]1C`, the max activity was 10.5%.

Regarding `C[C@H]1CN([C@@H](C)CO)S(=O)(=O)c2ccc(Br)cc2O[C@@H]1CN(C)Cc1cccc(F)c1`, the max activity is 41.5%.

For `C[C@H]1CN([C@@H](C)CO)C(=O)c2c(c3ccccc3n2C)-c2ccccc2CO[C@H]1CN(C)S(=O)(=O)CC(F)(F)F`, the max activity was 14.7%.

Regarding `CCCC(=O)Nc1ccc2c(c1)OC[C@H](C)N(Cc1ccncc1)C[C@@H](C)[C@H](OC)CN(C)C2=O`, the max activity is 14.3%.

On to `CCCN1C[C@@H](C)[C@@H](OC)CN(C)C(=O)c2cc(NC(=O)CC)ccc2OC[C@H]1C`, for which the max activity was -7.79% [at 0.5 µM].

As to `CO[C@@H]1CN(C)C(=O)c2cc(NS(=O)(=O)c3cccc(F)c3)ccc2OC[C@@H](C)N(Cc2cc(F)ccc2F)C[C@@H]1C`, the max activity is 14.2%.

For `NC(=O)[C@@H]1[C@H]2C(=O)O[C@H](c3ccccc3)[C@H](c3ccccc3)N2[C@H](c2ccc(O)cc2)[C@@]12C(=O)Nc1ccc(C#CC3=CCCCC3)cc12`, the max activity is 21.8%.

With `CCCN1C[C@H](C)[C@@H](OC)CN(C)C(=O)c2ccc(NC(=O)Nc3c(C)noc3C)cc2OC[C@@H]1C`, the max activity is 29.7%.

Turning to `C[C@@H]1CN([C@@H](C)CO)C(=O)c2ccccc2-c2ccccc2CO[C@H]1CN(C)C(=O)c1ccc(F)cc1`, the max activity was -6.68% [at 8 µM].

For `C[C@@H]1CN([C@@H](C)CO)C(=O)Cc2cc(NC(=O)c3ccncc3)ccc2O[C@@H]1CN(C)Cc1ccc(-c2ccccc2)cc1`, the max activity is 41.4%.

As to `N#C[C@H]1[C@@H](c2ccc(C#CC3CCCCC3)cc2)[C@@H](CO)N1C(=O)Cc1ccccn1`, the max activity is 24.3% [at 0.5 µM].

For the compound `C[C@H](CO)N1C[C@H](C)[C@@H](CN(C)Cc2ccccc2)Oc2ccc(NS(C)(=O)=O)cc2CC1=O`, the max activity is 28% [at 35 µM].

As for `CO[C@@H]1CN(C)C(=O)c2ccc(NC(=O)c3ccc(F)cc3)cc2OC[C@@H](C)N(C(=O)c2ccc(F)cc2)C[C@@H]1C`, the max activity was -7.95% [at 0.5 µM].

Take `C[C@@H](NC(=O)C[C@H]1C=C[C@H](NC(=O)C2CCC2)[C@@H](CO)O1)c1ccccc1`: the max activity is -13.6% [at 0.5 µM].

`CCC(=O)N1C[C@H](C)[C@H](OC)CN(C)C(=O)c2cc(NS(=O)(=O)CC)ccc2OC[C@H]1C`: the max activity is -9.49% [at 1.95 µM].

As to `C[C@H]1CN([C@@H](C)CO)S(=O)(=O)c2ccc(C#CC3CC3)cc2O[C@@H]1CN(C)Cc1ccncc1`, the max activity is 47%.

Consider `C[C@@H]1CN([C@@H](C)CO)C(=O)c2c(c3ccccc3n2C)-c2ccccc2CO[C@@H]1CN(C)Cc1cccc(C(=O)O)c1`, for which the max activity is -12.2% [at 8 µM].

As to `Cc1ccc(F)cc1S(=O)(=O)N[C@H]1CCN(Cc2ccc(OC(C)C)cc2)C1`, the max activity is 21.6%.

Consider `COc1ccc(CN(C)C[C@@H]2Oc3c(NC(=O)Nc4ccc(C(F)(F)F)cc4)cccc3C(=O)N([C@@H](C)CO)C[C@H]2C)cc1`, for which the max activity is 38%.

`COc1ccc(CN(C)C[C@H]2Oc3c(NC(=O)Nc4ccc(C(F)(F)F)cc4)cccc3C(=O)N([C@@H](C)CO)C[C@@H]2C)cc1`: the max activity is 32.3% [at 8 µM].

Consider `COc1cccc(S(=O)(=O)N[C@@H]2CC[C@H](CCN)O[C@@H]2CO)c1`, for which the max activity was -11.8% [at 1.95 µM].

`CNC[C@@H]1Oc2cc(C#CCC3CCCC3)ccc2S(=O)(=O)N([C@H](C)CO)C[C@H]1C`: the max activity is 18.8% [at 8 µM].

With `CCS(=O)(=O)Nc1ccc2c(c1)C(=O)N(C)C[C@H](OC)[C@H](C)CN(C)[C@H](C)CO2`, the max activity was -7.51% [at 1.95 µM].

On to `CCCC#Cc1ccc2c(c1)O[C@H](CN(C)Cc1ccncc1)[C@@H](C)CN([C@@H](C)CO)S2(=O)=O`, for which the max activity is 18.4%.

For the compound `CO[C@@H]1CN(C)C(=O)c2ccc(NC(=O)C3CCC3)cc2OC[C@@H](C)N(S(=O)(=O)c2ccc(Cl)cc2)C[C@H]1C`, the max activity was -9.7% [at 2.1 µM].

With `C[C@H](CO)N1C[C@H](C)[C@@H](CN(C)C(=O)Nc2ccc3c(c2)OCO3)Oc2cc(C#Cc3cccnc3)ccc2S1(=O)=O`, the max activity was -15.3% [at 8 µM].

`CN(C)C(=O)C[C@@H]1CC[C@H](NC(=O)c2ccc(F)cc2)[C@H](CO)O1`: the max activity is -7.24% [at 1.95 µM].

As for `O=C(N[C@H]1CC[C@@H](CCNS(=O)(=O)Cc2ccccc2)O[C@@H]1CO)c1ccc2c(c1)OCO2`, the max activity is 16.7%.

In the case of `C[C@@H](NC(=O)C[C@@H]1C=C[C@@H](NC(=O)C2CCC2)[C@H](CO)O1)c1ccccc1`, the max activity is -14.9%.

On to `COc1ccc(C(=O)Nc2ccc3c(c2)OC[C@@H](C)N(C(=O)C2CC2)C[C@@H](C)[C@H](OC)CN(C)C3=O)cc1`, for which the max activity is 3.99% [at 35 µM].

With `CO[C@H]1CN(C)C(=O)c2ccc(NC(=O)c3ccccc3F)cc2OC[C@H](C)N(CC2CC2)C[C@H]1C`, the max activity is -14.6% [at 1.95 µM].

With `C[C@@H]1CN([C@@H](C)CO)C(=O)Cc2cc(NS(C)(=O)=O)ccc2O[C@@H]1CN(C)Cc1ccc(-c2ccccc2)cc1`, the max activity was 21.7%.

`CNC[C@@H]1Oc2cc(-c3ccccc3F)ccc2S(=O)(=O)N([C@H](C)CO)C[C@H]1C`: the max activity is 24.6%.

On to `CN(C)C(=O)C[C@@H]1CC[C@H](NC(=O)c2ccc(F)cc2)[C@@H](CO)O1`, for which the max activity is 5.78% [at 8 µM].

In the case of `O=C(Cc1ccncc1)NCC[C@H]1CC[C@H](NC(=O)C2CCC2)[C@H](CO)O1`, the max activity was -8.69% [at 1.95 µM].

As to `O=C(Cc1ccncc1)NCC[C@@H]1CC[C@H](NC(=O)C2CCC2)[C@@H](CO)O1`, the max activity is -11.9% [at 0.5 µM].

For the compound `O=C(Cc1ccncc1)NCC[C@H]1CC[C@H](NC(=O)C2CCC2)[C@@H](CO)O1`, the max activity was -8.1% [at 35 µM].

As for `COc1ccc(-c2ccc3c(c2)O[C@H](CN(C)Cc2cccnc2)[C@@H](C)CN([C@H](C)CO)S3(=O)=O)cc1`, the max activity is 25.8%.

Turning to `C[C@@H]1CN([C@H](C)CO)C(=O)Cc2cc(NC(=O)c3ccncc3)ccc2O[C@H]1CN(C)Cc1ccc(Cl)c(Cl)c1`, the max activity is 5.9% [at 35 µM].

As to `O=C(N[C@@H]1C=C[C@H](CC(=O)N2CCOCC2)O[C@@H]1CO)c1cccc(F)c1`, the max activity was 9.1% [at 8 µM].

As to `CCCC(=O)Nc1ccc2c(c1)C(=O)N(C)C[C@H](OC)[C@@H](C)CN(CC1CCOCC1)[C@H](C)CO2`, the max activity was -10.3%.

Take `O=C(C[C@H]1C[C@H]2c3cc(NS(=O)(=O)c4ccc(F)cc4)ccc3O[C@H]2[C@H](CO)O1)NCc1ccc(-c2ccccc2)cc1`: the max activity was -6.35% [at 1.95 µM].

These data come from PubChem BioAssay AID1224921 (Broad Institute, 2016).
